aSyn 5UTR act = Activators working through SNCA 5'UTR binding (MLPCN); alpha-synuclein 5'UTR reporter, activators screen; AID 1814; 300,000 tested, 7.1% active; activity score, % (tested at 7.5 µM), hits read low; in the data active = activity score below about -60%
Of the large screens only hits and unclear results are named; the others gave an inactive call. Not all results are given here.

Cc1ccsc1C(=O)Nc1ccc(OCc2ccccc2)cc1	aSyn 5UTR act -191
Cc1ccc2c(COC(=O)c3ccccc3Br)cc(=O)oc2c1	aSyn 5UTR act -179
Nc1sc(-c2ccccc2)n[n+]1Cc1cccc2cccnc12	none
OC(COc1ccc2ccccc2c1Cl)CN1CCOCC1 (centres undefined)	aSyn 5UTR act -150
Cc1cc(=O)oc2cc(NC(=O)c3cccc(F)c3)ccc12	aSyn 5UTR act -152
Cc1ccc2nc(N(CCCN(C)C)C(=O)c3ccc(S(=O)(=O)N4CCc5ccccc5C4)cc3)sc2c1	none
Cc1ccc(-c2csc(NC(=O)COC(=O)c3cccc(S(=O)(=O)N4CCOCC4)c3)n2)cc1	aSyn 5UTR act -93
CC1(C)CC(=O)C(C=Nc2ccc3c(c2)OCO3)=C(O)C1	aSyn 5UTR act -71
Cc1cc(N2CCCC2)ccc1/C=C1\NC(=S)N(C)C1=O	aSyn 5UTR act -261
CCc1nc(C)c(C(=O)N2CCCC(C(=O)Nc3cccc(-c4cccc(C)c4)c3)C2)o1 (centres undefined)	aSyn 5UTR act -77.5
CCCC(=O)Nc1ccc2oc(-c3cccnc3)nc2c1	aSyn 5UTR act -80
C#CCn1c(=NC(=O)c2ccc(Cl)s2)sc2cccc(OC)c21	aSyn 5UTR act -79.0
O=C(Nc1ccccn1)c1ccc(COc2ccccc2Cl)o1	aSyn 5UTR act -71
CC(C)Oc1cc(O)c2c(=O)c(-c3ccc(O)cc3)coc2c1	aSyn 5UTR act -138.3
O=[N+]([O-])c1cc(-c2nnc(-c3ccccc3)o2)ccc1Oc1ccc(Cl)cc1	aSyn 5UTR act -95
C/C(=N\NC(=O)c1ccn(C)n1)c1cccc(NC(=O)c2ccc(C)s2)c1	aSyn 5UTR act -101
O=C1C2C3C=CC(C3)C2C(=O)N1/N=C/c1cn(Cc2ccccc2)c2ccccc12 (centres undefined)	none
C(=N\Nc1nc2ccccc2[nH]1)/c1ccccn1	none
C/C(=N/N=C(/C)c1cccs1)c1cccs1	aSyn 5UTR act -119
CCc1ccc(C(=O)/C=C/c2ccc([N+](=O)[O-])o2)cc1	aSyn 5UTR act -151
CNC(=O)c1cc2c(ccc3ccccc32)o1	aSyn 5UTR act -60
COc1ccc2nc(N3CCCC3)c(C#N)cc2c1	aSyn 5UTR act -105
c1ccc(N2CCN(c3ccccc3)C2c2cccs2)cc1	aSyn 5UTR act -108
Cc1cccc(/C=C\c2nc3ccccc3c(=O)[nH]2)c1	aSyn 5UTR act -73.8
O=C(COC(=O)c1ccc(O)cc1O)c1ccc(Cl)cc1	aSyn 5UTR act -96
Cc1ccc(NC2=C(Cl)C(=O)OC2OC(C)C)c(C)c1 (centres undefined)	none
COc1ccc2c(c1)CCC/C2=N\Nc1nc(C(=O)NN)cs1	aSyn 5UTR act -92.2
CCn1cc(/C=C/C(=O)c2ccc(O)cc2)c(C)n1	aSyn 5UTR act -105
O=C(NC1=NCCS1)c1ccc(Br)s1	aSyn 5UTR act -171.1
Cc1ccc2nc(-c3ccccn3)c(NC3CCCC3)n2c1	aSyn 5UTR act -165.4
O=C(Nc1cc(Cl)cc(Cl)c1)c1cnn2cccnc12	aSyn 5UTR act -96.7
CC(C)CC(=O)Nc1ccc2ccccc2c1	aSyn 5UTR act -99
Cc1ccc(NC(=O)CCOc2ccccc2)cc1	aSyn 5UTR act -203
Cn1cc(Br)c(C(=O)N/N=C/c2cc3c(cc2Cl)OCO3)n1	aSyn 5UTR act -140
O=C(/C=C/c1cccc(F)c1)Nc1nccs1	aSyn 5UTR act -209.2
CCN(CC)S(=O)(=O)c1ccc(/C=C/C(=O)Nc2cccc(F)c2)cc1	aSyn 5UTR act -83.0
O=C(COC(=O)Cn1cnc2ccccc21)Nc1ccc2c(c1)C(=O)c1ccccc1C2=O	aSyn 5UTR act -153
COc1ccc(C/C(C)=N/NC(=S)Nc2ccccc2)cc1	aSyn 5UTR act -123.9
CC(=O)Nc1cccc(NC(=O)c2cc(-c3cccnc3)nc3ccc(Br)cc23)c1	aSyn 5UTR act -62
Fc1cc(F)c2nc(Nc3nc4cc5c(cc4s3)OCO5)sc2c1	aSyn 5UTR act -176
Cc1cc(CN(C)C(=O)c2cc(COc3ccc(C)c(C)c3)on2)on1	aSyn 5UTR act -158.9
N#C/C(=C\C=C\c1ccccc1)C(=O)NCc1ccco1	aSyn 5UTR act -63
N#C/C(=C\c1ccc(OC(=O)c2cccs2)cc1)c1nc2ccccc2[nH]1	aSyn 5UTR act -153.0
Cc1ccc2nc(/C=C/c3cccc(F)c3)ccc2c1	aSyn 5UTR act -172
COc1ccc(CCN2CCCC(CN(C)C(=O)c3cc(C)oc3C)C2)cc1 (centres undefined)	aSyn 5UTR act -149
CN=c1scc(-c2ccccc2F)n1/N=C/c1ccc[nH]1	none
O=C(Nc1nc(-c2cccs2)cs1)c1ccco1	aSyn 5UTR act -85.1
COc1ccc(-c2nnc(-c3cccnc3)o2)cc1	aSyn 5UTR act -111.5
O=S(=O)(c1ccccc1)N1CCN(c2nc3ccccc3s2)CC1	aSyn 5UTR act -83
Oc1c(C(Nc2nc3ccccc3s2)c2ccco2)ccc2cccnc12 (centres undefined)	none
CCN(CC)CC(=O)Nc1scc2c1c(=O)oc1ccccc12	aSyn 5UTR act -124
CCOC(=O)c1nn(-c2ccc(C)c(C)c2)cc1O	aSyn 5UTR act -141
Cc1ccc(C(=O)Nc2ccc3c(c2)OCCO3)cc1	none
COc1ccc(C(=O)Nc2nnc(Cc3ccc(OC)c(OC)c3)s2)c(OC)c1	aSyn 5UTR act -82.4
CC(C)CC(/C(O)=C(\C#N)c1nc2ccccc2[nH]1)N1C(=O)c2ccccc2C1=O (centres undefined)	none
O=C(CSc1nnc(NC2CCCCC2)s1)Nc1ccc2c(c1)C(=O)c1ccccc1C2=O	aSyn 5UTR act -121
Cc1ccc(NC(=O)c2cc(=O)c3ccccc3o2)c(C)c1	aSyn 5UTR act -95.9
Cc1c(C)c2ccc(OCC(=O)Nc3cccnc3)c(C)c2oc1=O	aSyn 5UTR act -137
COc1cc2c(cc1NC(=O)C(C)OC(=O)C1CC(=O)N(Cc3ccco3)C1)oc1ccccc12 (centres undefined)	aSyn 5UTR act -127.0
Cc1cc(N2CCN(c3ccc(F)cc3)CC2)nc2cc(O)ccc12	aSyn 5UTR act -66
COc1ccc(-c2coc3cc(OC)cc(OC)c3c2=O)cc1	aSyn 5UTR act -166.2
Cc1cc(N/N=C/c2ccccc2Br)nc2ccccc12	aSyn 5UTR act -196
CCOC(=O)c1c(C)[nH]c(N=Nc2ccccc2Cl)c1C	aSyn 5UTR act -119
O=C(CSc1nnc2ccc3ccccc3n12)N1CCOCC1	aSyn 5UTR act -94
O=C(Cc1cccs1)N/N=C/C(Cl)=C/c1ccccc1	aSyn 5UTR act -192
Cc1ccc2[nH]c3ccccc3c(=O)c2c1	aSyn 5UTR act -93
CSc1nc(N(C)NC(=O)c2ccc(F)cc2)c2ccccc2n1	none
Cc1cccc(NC(=O)c2onc3c2CCCC3)c1C	aSyn 5UTR act -162
NC(=O)c1c(NC(=O)c2ccc([N+](=O)[O-])o2)sc2c1CCCC2	none
C/C(=N\Nc1ccc([N+](=O)[O-])cc1)c1ccc(O)cc1	aSyn 5UTR act -217
CCCNC(=O)c1ccc2c(=O)c(O)c(-c3ccc(C)cc3)[nH]c2c1	none
CCn1nc(NC(=O)C2CCCO2)c2cc3cc(C)ccc3nc21 (centres undefined)	aSyn 5UTR act -90.4
Cc1cc(C(=O)COC(=O)c2ccc(O)cc2)c(C)n1-c1ccccc1F	aSyn 5UTR act -78
COc1ccc(Cl)cc1C(=O)O/N=C(\N)c1ccccn1	aSyn 5UTR act -159
COc1ccc(NC(=O)c2cc(-c3cc(C)ccc3O)n[nH]2)cc1Cl	aSyn 5UTR act -72
CC1=CCC(/C=N\Nc2nnc3c(n2)[nH]c2ccccc23)CC1 (centres undefined)	aSyn 5UTR act -64.9
Cc1ccc(SCC(=O)NC(C)(C)C)cc1	aSyn 5UTR act -66.1
O=C(N=C1N=C2C=CC=CN2Cc2ccccc21)c1ccc(S(=O)(=O)N2CCCC2)cc1	aSyn 5UTR act -134.4
COc1cn(-c2ccccc2)nc1C(=O)Nc1ccc(C)cc1	aSyn 5UTR act -90
CCCCCc1nnc(NC(=O)C2CCCO2)s1 (centres undefined)	aSyn 5UTR act -90.3

High-throughput results from PubChem.
